# Source: PubChem BioAssay (NCATS)
# Results filed as inconclusive are left out. Activity calls are given as the source filed them. Calls come from the whole dose curve; as a rule, active = well fitted inhibition curve with a large enough effect; inconclusive = small, poorly fitted or top-dose-only effect; inactive = flat fitted curve, though single readings scatter.
# Key:
# Assay in all cases: qHTS profiling for inhibitors of Plasmodium falciparum proliferation (AID 504749); note: nearly all actives have a fitted effect of over 60% in size
# [1] = system: CP256; conditions: P. falciparum in erythrocytes, SYBR Green DNA, 72 h; series mostly up to 28.7 µM
# Summary of the method: (§1)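 Infected RBCs, 0.3% parasitemia/2.5% Hct final; cpd 72 h, 37 C, 5% CO2; lysis buffer with saponin/triton/SYBR Green I, o/n RT dark; FI 485/535; norm. to artemisinin (0.29 uM) and DMSO.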
# [2] = system: CP260; conditions: P. falciparum in erythrocytes, SYBR Green DNA, 72 h; series mostly up to 28.7 µM
# Summary of the method: as §1
# [3] = system: CP265; conditions: P. falciparum in erythrocytes, SYBR Green DNA, 72 h; series mostly up to 12.8 µM
# Summary of the method: as §1
# [4] = system: CP266; conditions: P. falciparum in erythrocytes, SYBR Green DNA, 72 h; series mostly up to 12.8 µM
# Summary of the method: as §1
# [5] = system: CP268; conditions: P. falciparum in erythrocytes, SYBR Green DNA, 72 h; series mostly up to 28.7 µM
# Summary of the method: as §1
# [6] = system: CP269; conditions: P. falciparum in erythrocytes, SYBR Green DNA, 72 h; series mostly up to 28.7 µM
# Summary of the method: as §1
# [7] = system: CP286; conditions: P. falciparum in erythrocytes, SYBR Green DNA, 72 h; series mostly up to 28.7 µM
# Summary of the method: as §1
# [8] = system: CP291; conditions: P. falciparum in erythrocytes, SYBR Green DNA, 72 h; series mostly up to 28.7 µM
# Summary of the method: as §1
# [9] = system: CP297; conditions: P. falciparum in erythrocytes, SYBR Green DNA, 72 h; series mostly up to 28.7 µM
# Summary of the method: as §1
# [10] = system: CP305; conditions: P. falciparum in erythrocytes, SYBR Green DNA, 72 h; series mostly up to 28.7 µM
# Summary of the method: as §1
# [11] = system: CP315; conditions: P. falciparum in erythrocytes, SYBR Green DNA, 72 h; series mostly up to 28.7 µM
# Summary of the method: as §1
# [12] = system: CP325; conditions: P. falciparum in erythrocytes, SYBR Green DNA, 72 h; series mostly up to 28.7 µM
# Summary of the method: as §1
# [13] = system: CP329; conditions: P. falciparum in erythrocytes, SYBR Green DNA, 72 h; series mostly up to 28.7 µM
# Summary of the method: as §1
# [14] = system: DFO2036; conditions: P. falciparum in erythrocytes, SYBR Green DNA, 72 h; series mostly up to 28.7 µM
# Summary of the method: as §1
# [15] = system: DIV14; conditions: P. falciparum in erythrocytes, SYBR Green DNA, 72 h; series mostly up to 28.7 µM
# Summary of the method: as §1
# [16] = system: DIV17; conditions: P. falciparum in erythrocytes, SYBR Green DNA, 72 h; series mostly up to 28.7 µM
# Summary of the method: as §1
# [17] = system: DIV30; conditions: P. falciparum in erythrocytes, SYBR Green DNA, 72 h; series mostly up to 28.7 µM
# Summary of the method: as §1
# [18] = system: Dd2; conditions: P. falciparum in erythrocytes, SYBR Green DNA, 72 h; series mostly up to 28.7 µM
# Summary of the method: as §1
# [19] = system: ECU; conditions: P. falciparum in erythrocytes, SYBR Green DNA, 72 h; series mostly up to 28.7 µM
# Summary of the method: as §1
# [20] = system: FAB9; conditions: P. falciparum in erythrocytes, SYBR Green DNA, 72 h; series mostly up to 28.7 µM
# Summary of the method: as §1
# [21] = system: GB4; conditions: P. falciparum in erythrocytes, SYBR Green DNA, 72 h; series mostly up to 28.7 µM
# Summary of the method: as §1
# [22] = system: HB3; conditions: P. falciparum in erythrocytes, SYBR Green DNA, 72 h; series mostly up to 28.7 µM
# Summary of the method: as §1
# [23] = system: ICS; conditions: P. falciparum in erythrocytes, SYBR Green DNA, 72 h; series mostly up to 28.7 µM
# Summary of the method: as §1
# [24] = system: N140; conditions: P. falciparum in erythrocytes, SYBR Green DNA, 72 h; series mostly up to 28.7 µM
# Summary of the method: as §1
# [25] = system: P93_24; conditions: P. falciparum in erythrocytes, SYBR Green DNA, 72 h; series mostly up to 28.7 µM
# Summary of the method: as §1
# [26] = system: P94_40; conditions: P. falciparum in erythrocytes, SYBR Green DNA, 72 h; series mostly up to 28.7 µM
# Summary of the method: as §1
# [27] = system: PAD; conditions: P. falciparum in erythrocytes, SYBR Green DNA, 72 h; series mostly up to 28.7 µM
# Summary of the method: as §1
# [28] = system: PC15; conditions: P. falciparum in erythrocytes, SYBR Green DNA, 72 h; series mostly up to 28.7 µM
# Summary of the method: as §1
# [29] = system: PC26; conditions: P. falciparum in erythrocytes, SYBR Green DNA, 72 h; series mostly up to 28.7 µM
# Summary of the method: as §1
# [30] = system: PC49; conditions: P. falciparum in erythrocytes, SYBR Green DNA, 72 h; series mostly up to 28.7 µM
# Summary of the method: as §1
# [31] = system: SC27B; conditions: P. falciparum in erythrocytes, SYBR Green DNA, 72 h; series mostly up to 28.7 µM
# Summary of the method: as §1
# [32] = system: TAB109; conditions: P. falciparum in erythrocytes, SYBR Green DNA, 72 h; series mostly up to 12.8 µM
# Summary of the method: as §1
# [33] = system: TAB113; conditions: P. falciparum in erythrocytes, SYBR Green DNA, 72 h; series mostly up to 28.7 µM
# Summary of the method: as §1
# [34] = system: TAB165; conditions: P. falciparum in erythrocytes, SYBR Green DNA, 72 h; series mostly up to 28.7 µM
# Summary of the method: as §1
# [35] = system: W2; conditions: P. falciparum in erythrocytes, SYBR Green DNA, 72 h; series mostly up to 12.8 µM
# Summary of the method: as §1
# Potency is the fitted concentration of half-maximal effect.
smiles,measurement,setting,value
CO[C@@H](COC(N)=O)C1=C(N2CC2)C(=O)C(C)=C(N2CC2)C1=O,Potency,[1],1.41 µM (active)
same,Potency,[2],1 µM (active)
same,Potency,[3],0.708 µM (active)
same,Potency,[4],3.79 µM (active)
same,Potency,[5],3.01 µM (active)
same,Potency,[6],0.953 µM (active)
same,Potency,[7],1.12 µM (active)
same,Potency,[8],1.35 µM (active)
same,Potency,[9],1.69 µM (active)
same,Potency,[10],1.9 µM (active)
same,Potency,[11],3.38 µM (active)
same,Potency,[12],3.01 µM (active)
same,Potency,[13],1.51 µM (active)
same,Potency,[14],0.794 µM (active)
same,Potency,[15],1.51 µM (active)
same,Potency,[16],1.9 µM (active)
same,Potency,[17],3.01 µM (active)
same,Potency,[18],0.891 µM (active)
same,Potency,[19],2 µM (active)
same,Potency,[20],7.94 µM (active)
same,Potency,[21],1.51 µM (active)
same,Potency,[22],2 µM (active)
same,Potency,[23],1 µM (active)
same,Potency,[24],1.26 µM (active)
same,Potency,[25],1.12 µM (active)
same,Potency,[26],1.12 µM (active)
same,Potency,[27],1.26 µM (active)
same,Potency,[28],2.82 µM (active)
same,Potency,[29],1.9 µM (active)
same,Potency,[30],inactive
same,Potency,[31],1.26 µM (active)
same,Potency,[32],1.12 µM (active)
same,Potency,[33],1.26 µM (active)
same,Potency,[34],0.708 µM (active)
same,Potency,[35],0.301 µM (active)
